This is part of a sample that, as a whole, favours compounds with a hit. Of some 83,000 tested, about 20% had one in any assay.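 Cells were grown in 96-well plates and exposed to the test compound at a single concentration for 48 hours; results are reported as percent growth, with values below 10 considered active.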 The source made the active and inactive calls.
system: HOP-92 NSCLC; test: NCI-60 one-dose screen, 48 h (100 = growth as untreated, 0 = no growth, -100 = all killed); conditions: 10 µM unless noted
Procedure: Growth inhibition of the HOP-92 human Non-Small Cell Lung tumor cell line is measured as a screen for anti-cancer activity. Cells are grown in 96 well plates and exposed to the test compound for 48 hours. Compounds are tested at a single concentration, which is 10^-5 M for most compounds. The reported endpoint is percent growth (GI% or GIPRCNT), where numbers from 0 - 100% represent growth inhibition, and numbers from -100% - 0 represent cell death. For example, a value of 40 represents 60% growth inhibition. A value of 0 means no net growth occurred over the course of the experiment. A value of -40 indicates 40% of cells at the beginning of the experiment died by the end of the experiment. A value of -100 means all cells are dead at the end of the experiment.
NCI-60 Human Tumor Cell Lines Screen was performed using the standard one-dose NCI protocol, which is described in more detail at https://dtp.cancer.gov/discovery_development/nci-60/default.htm.
Compounds with GIPRCNT values below 10 were considered active. Activity score was based on GIPRCNT using the following formula: […]
Score is 0 for GIPRCNT values of 100 or above, 50 for GIPRCNT values of 0, and 100 for GIPRCNT values of -100.

SMILES	growth
CCc1cc(OC(=O)N2CCC(N3CCCCC3)CC2)ccc1Nc1cc(-c2ccc(-n3cccn3)cc2)[nH]n1	103% (inactive)
C#C[C@]1(O)CC[C@H]2[C@@H]3CC=C4c5sc(Nc6ncccc6C)nc5CC[C@]4(C)[C@H]3CC[C@@]21C	20.5% (inactive)
CC1=C(C)C(=O)C(Nc2cccc(C(=O)OC(C)(C)C)c2)=C(Cl)C1=O	56.4% (inactive)
CCS(=O)(=O)Nc1ccc(C(=O)CC2(O)C(=O)Nc3ccccc32)cc1 (stereo not given)	38.2% (inactive)
O=C(Nc1ccc(N2CCOCC2)cc1)Nc1ccc2c(ccn2C(=O)c2cccc(F)c2)c1	31.4% (inactive)
CN1CCN(c2ccc(Nc3nc(NCCNC(=O)c4ccccc4)c4sccc4n3)cc2)CC1	69.4% (inactive)
O=c1c2ccccc2cc2n1CCN=C2c1ccccc1	81% (inactive)
COCCOc1ccc2ncc(C#Cc3cncc(C(=O)Nc4ccc(CN5CCN(C)CC5)c(C(F)(F)F)c4)c3)n2n1	-44.1% (active)
CC(=O)OC[C@@]12Oc3c(cccc3-c3ccc(O)c4c3O[C@]3(COC(C)=O)C(=C4O)C(=O)C[C@H](C)[C@@H]3OC(C)=O)C(O)=C1C(=O)C[C@H](C)[C@@H]2OC(C)=O	-25.2% (active)
CCCCCc1ccc(S(=O)(=O)Nc2cc(-c3csc(N)n3)ccc2OC)cc1	97.3% (inactive)
C=CCSC1=NC2C(N(CC)C(=O)N2CC)N1/N=C/C=C/c1ccccc1OC (stereo not given)	68.4% (inactive)
C/C(=N\NC(=O)Nc1ccccc1)c1nnn(-c2ccc([N+](=O)[O-])cc2)c1C	120% (inactive)
COc1cccc2c1C=CC1(O2)Oc2cccc(OC)c2C=C1C (stereo not given)	-5.13% (active)
O=C(CSc1nc2ccccc2c(=O)n1-c1ccc(S(=O)(=O)Nc2ccc(Cl)nn2)cc1)Nc1ccc(S(=O)(=O)Nc2ccc(Cl)nn2)cc1	107% (inactive)
COc1cc2c3c(cc4c5c(ccc4c3c1OC)OCO5)N(CCN(C)C)C2=O	-9.11% (active)
CC[C@]12C=CCN3CC[C@]4(C(=C(C(=O)OC)C1)Nc1cc5c(cc14)[C@@H]1[C@H](O5)[C@@H](O)[C@@]4(CC)CC(C(=O)OC)=C5Nc6cc(O)ccc6[C@@]56CCN1C46)C32 (stereo not given in full)	35.5% (inactive)
O=C(Nc1cc(C(F)(F)F)cc(C(F)(F)F)c1)Nc1ccc2oc(=O)ccc2c1	-26.2% (active)
Cc1ccc(C(=O)CSc2nc3ccccc3c(=O)n2C)cc1	79.6% (inactive)
O=C1C(SCc2ccccc2)=C(Cl)CN1c1ccccc1	94.5% (inactive)
CCCC[n+]1ccc(SCC(=O)n2ccc3ccccc32)c2ccccc21	138% (inactive)

SMILES	growth
CCOC(=O)c1c(NC(=O)c2ccc(C(F)(F)F)cc2)sc2c3c(ccc12)OCN(C)C3	14.5% (inactive)
CCCCCCCCCCCC(=O)NC(C)(C)C(=O)N1CCCC1C(=O)NC(C)(C)C(=O)NC(C)(C)C(=O)N1CCCC1C(=O)NC(C)(C)C(=O)NC(C)(C)C(=O)N1CCCC1C(=O)NC(C)C(=O)NCCC(=O)NC(C)C(=O)NC(C)(C)C(=O)NC(C)(C)C(=O)NC(C)(C)C(=O)NCCC(=O)NC(C)(C)C(=O)NC(C)(C)C(=O)NC(C)(C)C(=O)NC(C)C(=O)NCCC(=O)O (stereo not given)	-96% (active)
COc1ccc(N2CCN(C3=C(Cl)C(=O)c4ncccc4C3=O)CC2)cc1	96.2% (inactive)
Cc1ccc2c(n1)C(=O)C(Cl)=C(Nc1ccc(C(C)C)cc1)C2=O	17.1% (inactive)
O=c1nc(Nc2ccc([N+](=O)[O-])cc2O)sc2ccccc12	-0.0775% (active)
O=C1CSC(c2cn(-c3ccccc3)nc2-c2ccc(Cl)cc2)N1c1ccccc1 (stereo not given)	100% (inactive)
Cn1cc(-c2nc(N)nnc2-c2c[nH]c3ccc(Br)cc23)c2cc(F)ccc21	98.7% (inactive)
CC1CC(=O)C2=C(C1)Nc1ccc(Br)cc1CC2c1c[nH]c2ccc(Br)cc12 (stereo not given)	76.6% (inactive)
FC(F)(F)c1cc(Br)cc(-c2cc(-c3ccc4c(c3)OCCO4)[nH]n2)c1	32% (inactive)
COc1ccc(OC)c(NC(=O)CCCCCCNC(=O)C(O)(O)C(F)(F)F)c1	28.8% (inactive)
COc1ccc(-c2cnc(NC(=O)CCCCCCNC(=O)C(O)(O)C(F)(F)F)s2)cc1	-25.4% (active)
O=C(Nc1ccc(N=Cc2c(O)[nH]c3ccccc23)cc1)Nc1ccc(S(=O)(=O)Nc2ncccn2)cc1	94.2% (inactive)
Cc1ccc(/C=N/Nc2nc(Nc3ccccc3)nc(Nc3ccc(S(N)(=O)=O)cc3)n2)cc1	112% (inactive)
CN1CCN(c2ccc(Nc3nc(NCCCNS(=O)(=O)c4cccc(F)c4)c4sccc4n3)cc2)CC1	58.7% (inactive)
CCOC(=O)Nc1ccc2c(ccn2C(=O)c2cccc(F)c2)c1	76% (inactive)
O=C(CCCCCCN1CC(=O)N2[C@@H](C3CC3)c3[nH]c4ccccc4c3C[C@H]2C1=O)NO	53.4% (inactive)
Oc1ccc(-c2nc3ccc(/C(=N\N=C\c4ccc(Cl)cc4)c4ccccc4)cc3[nH]2)cc1	118% (inactive)
COC(=O)c1cccc(NC2=C(Cl)C(=O)C(C)=C(C)C2=O)c1	33.9% (inactive)
CC[C@]12C=CCN3CC[C@@]4(c5ccc(OC)cc5N(C)[C@H]4[C@@](O)(C(=O)OC)[C@@H]1OC(=O)CCN1CCc4ccccc4C1)[C@@H]32	40.1% (inactive)
COc1ccc(C2CC(c3cccc(OCCCCOc4cccc(C5=NN(C(C)=O)C(c6ccc(OC)cc6)C5)c4)c3)=NN2C(C)=O)cc1 (stereo not given)	68.7% (inactive)

From PubChem BioAssay (NCI)
